# Several values for one entry are separate records, joined by “and”; a condition that tells them apart may be missing. Equal values may be shown once. Results filed as inconclusive are left out. Activity calls are given as the source filed them. Unless noted, calls follow the shape of the dose curve; as a rule, active = well fitted curve in either direction with a large enough effect (not every such curve was filed as active); inconclusive = small, poorly fitted or top-dose-only effect, or another doubt; inactive = flat fitted curve, though single readings scatter.
# Tests used:
# [1] = biological target: Lysosomal acid glucosylceramidase (Homo sapiens) (UniProt P04062); experiment: Glucocerebrosidase-p2 (AID 348; in the data active = potency below about 10 µM; also: potency is read from the fitted curve at half-maximal effect); conditions: purified GBA, blue fluorogenic substrate, 40 min
# In short: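 Compounds titrated from 0.6 nM upwards against 0.2 nM enzyme in pH 5.9 citric acid/KH2PO4, taurocholate, tween-20; blue fluorogenic substrate 80 uM, 40 min room temperature, stopped and read Ex 365/Em 440 for AC50.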
# [2] = AP1 Signaling Pathway (AID 357); conditions: ME-180 AP-1-bla reporter, EGF-induced, beta-lactamase ratio, 5 h; at 7.69 µM (top of the series) unless noted;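 also: ME-180 reporter cells stimulated with EGF at its EC50 level; % is scaled to controls: 0 for no effect and ±100 for the full control effect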
# In short: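 Read-out was the 460nm/530nm emission ratio (excitation 405nm) after CCF4 loading for 2.5 hours at room temperature. Cells carried an AP-1-driven beta-lactamase reporter, were stimulated with EC50 EGF plus compound for 5 hours, and AC50 values came from titrations.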
# [3] = biological target: Cytochrome P450 1A2 (Homo sapiens) (UniProt P05177); experiment: p450-cyp1a2 (AID 410; calls by dose curve; also: potency is read from the fitted curve at half-maximal effect;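 as to activity change, negative = inhibition: -100% = full effect of reference inhibitor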); conditions: recombinant CYP1A2, luciferin-ME demethylation, luminescence; series mostly up to 57 µM
# In short: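 Inhibition was calculated relative to 57 uM furafylline (full inhibition). The reaction used human CYP1A2 at 20nM with Luciferin-ME at its Km, 100uM, driven by an NADPH-regenerating system for 60 min at room temperature.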
# [4] = NFAT Signaling Pathway (AID 444); conditions: Jurkat NFAT-bla M1, carbachol, beta-lactamase ratio, 5 h; at 7.69 µM (top of the series) unless noted;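 also: carbachol stimulus at about its EC50 of 1 µM final; % is scaled to controls: 0 for no effect and ±100 for the full control effect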
# In short: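 Jurkat cells with NFAT-driven β-lactamase reporter and co-expressed M1 receptor, stimulated with carbachol (final 1 uM, ~EC50), compound titration, 5 h at 37 °C. CCF4 loaded 1 h at RT; 460/530 nm ratio gave %activity and AC50.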
# [5] = Stat Signaling Pathway (AID 446); conditions: ME-180 (cervical carcinoma) SIE beta-lactamase reporter, IL-6 stimulated, 5 h; at 7.69 µM (top of the series) unless noted;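 also: ME-180 cervical cancer cells given 40 pM IL-6 alongside compound; SIE-controlled beta-lactamase reporter measured as 460/530 nm FRET emission ratio; % is scaled to controls: 0 for no effect and ±100 for the full control effect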
# In short: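 IL-6/STAT signaling read in ME-180 cells via an SIE beta-lactamase reporter. Stimulus was 40 pM IL-6 (its AC50) for 5 hrs, so both activation and inhibition register.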
# [6] = biological target: Glucocorticoid receptor (Homo sapiens) (UniProt P04150); experiment: GR-EFC Redistribution (AID 451; calls by dose curve; also: potency is read from the fitted curve at half-maximal effect); conditions: CHO-K1 GR-EFC translocation, beta-gal luminescence, 2 h
# In short: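 CHO-K1 cells expressing nuclear EA and GR-ED fragments of b-gal; compounds titrated up to 46 uM final, 2 h at 37 C. GR nuclear translocation read as complemented b-gal luminescence after 1 h RT detection.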
# [7] = biological target: Mitogen-activated protein kinase 10 (Mus musculus) (UniProt Q61831); experiment: JNK3 AlphaScreen Assay (AID 530); conditions: JNK3 lysate, c-Jun phosphorylation; series mostly up to 57.1 µM;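 also: kinase came from lysate of stimulated human HepG2 cells; signal reports phosphorylation of biotinylated GST-cJun 1-79 at Ser73 with 10 µM ATP; % is scaled to controls: 0 for no effect and ±100 for the full control effect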
# In short: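 qHTS format: compounds tested as titrations against IL-1beta/TNF-alpha-activated HepG2 lysate JNK3 with biotin-GST-cJun substrate and 10 uM ATP at room temperature. Loss of anti-phospho-cJun AlphaScreen signal indicates inhibition.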
# [8] = biological target: 3',5'-cyclic-AMP phosphodiesterase 4B (Homo sapiens) (UniProt Q07343); experiment: qHTS Assay for Inhibitors of PDE-IV (AID 607; active = well fitted activation curve with a large enough effect in the main read-out, with a control signal flat, not every such curve was filed as active; also: % of control where 0% means no effect); conditions: HEK293 ACTOne CNG channel cells, membrane potential fluorescence; series mostly up to 22.9 µM
# In short: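 Live HEK293 cells with a modified cyclic nucleotide-gated (CNG) channel report intracellular cAMP via membrane-potential dye fluorescence (ex 535/em 590 nm). Endogenous PDE-IV was targeted. Compounds were tested at up to 22.9 uM final; RO 20-1724 100 uM served as control.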
# [9] = biological target: Glucocorticoid receptor (Homo sapiens) (UniProt P04150); experiment: GR-GFP Redistribution (AID 450;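 active = compounds whose dose series gives a full or clear partial fitted curve of increased nuclear translocation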; also: potency is read from the fitted curve at half-maximal effect); conditions: U2OS GR-GFP nuclear translocation, laser cytometry, 2 h
# [10] = biological target: Cytochrome P450 3A4 (Homo sapiens) (UniProt P08684); experiment: qHTS Assay for Activators of Cytochrome P450 3A4 (AID 885; active = well fitted curve in the direction sought with a large enough effect; an effect the other way counts as inactive or inconclusive; also: nearly all actives have a fitted effect of over 65% in size); conditions: recombinant CYP3A4, Luciferin-PPXE luminescence, 60 min; series mostly up to 57.1 µM
# In short: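 Quantitative HTS format: compounds preincubated with 20nM human CYP3A4 and Luciferin-PPXE substrate at KM, reaction started by NADPH regeneration, stopped after 60 min, luciferase luminescence read 20 min later.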
# [11] = biological target: Dual specificity protein kinase CLK4 (Homo sapiens) (UniProt Q9HAZ1); experiment: qHTS Assay for Inhibitors of CDC-like Kinase 4 (Kinase-Glo Assay) (AID 1770; active = well fitted curve in the direction sought with a large enough effect; an effect the other way counts as inactive or inconclusive; also: % is scaled to controls: 0 for no effect and ±100 for the full control effect; nearly all actives have a fitted effect of over 65% in size); conditions: recombinant Clk4, Kinase-Glo ATP depletion luminescence; series mostly up to 66.7 µM
# In short: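 Inhibition was judged from remaining ATP, measured by Ultra-Glo luciferase bioluminescence after Clk4 (25 nM) had acted on RS peptide at 1 uM ATP for 4.5 hours, room temperature.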
# [12] = biological target: Dual specificity protein kinase CLK4 (Homo sapiens) (UniProt Q9HAZ1); experiment: qHTS Assay for Inhibitors of CDC-like Kinase 4 (ADP-FP Assay) (AID 1795; active = well fitted curve in the direction sought with a large enough effect; an effect the other way counts as inactive or inconclusive;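 also: recombinant human CLK4 phosphorylating RS repeat peptide at 1 µM ATP; % is scaled to controls: 0 for no effect and ±100 for the full control effect; nearly all actives have a fitted effect of over 60% in size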); conditions: Transcreener ADP fluorescence polarization; series mostly up to 50 µM
# In short: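 Inhibition of ADP formation by 6.25 nM Clk4 is measured using 1 uM ATP and 100 uM RS repeat peptide over one hour. Produced ADP displaces a fluorescent tracer from antibody, lowering polarization.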
# [13] = biological target: Ubiquitin carboxyl-terminal hydrolase 1 (Homo sapiens) (UniProt O94782); experiment: Inhibitors of USP1/UAF1: Pilot qHTS (AID 504865; active = well fitted curve in the direction sought with a large enough effect; an effect the other way counts as inactive or inconclusive;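 also: rhodamine fluorescence freed from ubiquitin-rhodamine substrate followed over time; top concentration of the series differs between compounds; % is scaled to controls: 0 for no effect and ±100 for the full control effect; nearly all actives have a fitted effect of over 35% in size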); conditions: purified USP1/UAF1, Ub-rhodamine cleavage fluorescence; series mostly up to 54.9 µM
# In short: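 Kinetic fluorescence assay: 1nM USP1/UAF1, 15 min compound preincubation, then 150nM Ub-Rho; 480/540 nm.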
# [14] = biological target: Cytochrome P450 3A4 (Homo sapiens) (UniProt P08684); experiment: qHTS Assay for Inhibitors and Substrates of Cytochrome P450 3A4 (AID 884; active = well fitted curve in the direction sought with a large enough effect; an effect the other way counts as inactive or inconclusive; also: % is scaled to controls: 0 for no effect and ±100 for the full control effect; nearly all actives have a fitted effect of over 50% in size); conditions: recombinant CYP3A4, Luciferin-PPXE luminescence; series mostly up to 57.1 µM
# In short: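 20 nM human CYP3A4 with 25 uM Luciferin-PPXE (at KM) in 200 mM KPO4, preincubated 10 min with compound; NADPH regeneration started a 60 min RT reaction. Luciferin detected by luminescence, normalized to 57 uM ketoconazole as full inhibition.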
# [15] = qHTS Assay for Lipid Storage Modulators (AID 1519; calls by dose curve); conditions: Drosophila S3 cells, BODIPY lipid droplet/cell ratio, laser cytometry, cells loaded with oleic acid; for activity change, negative = inhibition: at 57.5 µM (top of the series)
# In short: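 Cells seeded at 5,000 per well were treated with compounds over a concentration series and loaded with oleic acid (400 uM, as added). Lipid droplet fluorescence (488 nm excitation, 500-530 nm channel) was read by laser-scanning cytometry and normalized to 20 uM Triacsin C.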
# [16] = measured here: cell count channel max response
# [17] = measured here: lipid channel max response
# Chain of Cytochrome P450 1A2 (Homo sapiens) (P05177 whole entry, looked up): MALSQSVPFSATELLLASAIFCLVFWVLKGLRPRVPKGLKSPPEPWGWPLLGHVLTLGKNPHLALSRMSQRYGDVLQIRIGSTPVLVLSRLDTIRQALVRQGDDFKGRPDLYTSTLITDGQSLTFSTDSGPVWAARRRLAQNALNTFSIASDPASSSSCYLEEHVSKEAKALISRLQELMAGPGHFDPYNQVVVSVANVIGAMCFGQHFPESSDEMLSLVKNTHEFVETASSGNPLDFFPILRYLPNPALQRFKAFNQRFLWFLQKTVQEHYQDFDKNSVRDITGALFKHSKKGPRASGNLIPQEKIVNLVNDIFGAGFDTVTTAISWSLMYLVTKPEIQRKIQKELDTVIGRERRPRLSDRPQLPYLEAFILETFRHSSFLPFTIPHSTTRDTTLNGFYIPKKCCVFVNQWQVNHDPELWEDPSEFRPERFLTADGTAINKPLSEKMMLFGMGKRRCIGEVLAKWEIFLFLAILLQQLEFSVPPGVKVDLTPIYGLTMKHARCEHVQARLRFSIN
# Chain of Lysosomal acid glucosylceramidase (Homo sapiens) (P04062 whole entry, looked up): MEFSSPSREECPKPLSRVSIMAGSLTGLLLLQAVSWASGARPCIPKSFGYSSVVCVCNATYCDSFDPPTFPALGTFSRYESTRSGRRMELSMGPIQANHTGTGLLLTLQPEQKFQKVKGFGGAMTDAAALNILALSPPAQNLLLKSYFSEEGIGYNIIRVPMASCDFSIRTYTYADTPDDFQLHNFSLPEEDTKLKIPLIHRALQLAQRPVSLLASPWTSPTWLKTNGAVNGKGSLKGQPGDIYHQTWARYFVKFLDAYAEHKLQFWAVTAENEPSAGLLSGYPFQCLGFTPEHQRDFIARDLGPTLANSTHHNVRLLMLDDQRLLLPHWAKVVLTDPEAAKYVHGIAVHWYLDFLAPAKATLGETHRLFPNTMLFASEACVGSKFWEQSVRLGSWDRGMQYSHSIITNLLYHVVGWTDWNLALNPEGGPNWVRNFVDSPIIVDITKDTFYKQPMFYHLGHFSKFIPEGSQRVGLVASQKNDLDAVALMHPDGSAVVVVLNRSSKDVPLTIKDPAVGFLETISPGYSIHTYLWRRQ
# Chain of 3',5'-cyclic-AMP phosphodiesterase 4B (Homo sapiens) (Q07343 whole entry, looked up): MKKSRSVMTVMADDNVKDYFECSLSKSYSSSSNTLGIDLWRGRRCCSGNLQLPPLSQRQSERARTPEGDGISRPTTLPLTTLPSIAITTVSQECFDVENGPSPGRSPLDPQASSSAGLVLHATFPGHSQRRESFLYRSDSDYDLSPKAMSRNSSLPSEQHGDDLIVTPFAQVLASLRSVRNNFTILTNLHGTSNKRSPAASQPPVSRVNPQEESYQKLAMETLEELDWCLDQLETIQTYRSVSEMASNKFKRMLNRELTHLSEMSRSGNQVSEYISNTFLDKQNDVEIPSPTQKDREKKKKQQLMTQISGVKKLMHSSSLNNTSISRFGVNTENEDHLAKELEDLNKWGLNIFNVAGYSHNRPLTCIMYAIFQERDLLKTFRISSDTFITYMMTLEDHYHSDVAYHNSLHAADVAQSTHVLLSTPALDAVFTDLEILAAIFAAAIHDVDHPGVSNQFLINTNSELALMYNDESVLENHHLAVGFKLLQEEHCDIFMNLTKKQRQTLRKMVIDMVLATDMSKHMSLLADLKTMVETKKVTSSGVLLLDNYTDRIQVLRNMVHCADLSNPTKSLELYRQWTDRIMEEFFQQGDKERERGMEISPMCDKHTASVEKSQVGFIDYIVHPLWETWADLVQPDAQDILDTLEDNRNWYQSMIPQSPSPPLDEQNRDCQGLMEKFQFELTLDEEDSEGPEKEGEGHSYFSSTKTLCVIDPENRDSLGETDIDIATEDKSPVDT
# Chain of Ubiquitin carboxyl-terminal hydrolase 1 (Homo sapiens) (O94782 whole entry, looked up): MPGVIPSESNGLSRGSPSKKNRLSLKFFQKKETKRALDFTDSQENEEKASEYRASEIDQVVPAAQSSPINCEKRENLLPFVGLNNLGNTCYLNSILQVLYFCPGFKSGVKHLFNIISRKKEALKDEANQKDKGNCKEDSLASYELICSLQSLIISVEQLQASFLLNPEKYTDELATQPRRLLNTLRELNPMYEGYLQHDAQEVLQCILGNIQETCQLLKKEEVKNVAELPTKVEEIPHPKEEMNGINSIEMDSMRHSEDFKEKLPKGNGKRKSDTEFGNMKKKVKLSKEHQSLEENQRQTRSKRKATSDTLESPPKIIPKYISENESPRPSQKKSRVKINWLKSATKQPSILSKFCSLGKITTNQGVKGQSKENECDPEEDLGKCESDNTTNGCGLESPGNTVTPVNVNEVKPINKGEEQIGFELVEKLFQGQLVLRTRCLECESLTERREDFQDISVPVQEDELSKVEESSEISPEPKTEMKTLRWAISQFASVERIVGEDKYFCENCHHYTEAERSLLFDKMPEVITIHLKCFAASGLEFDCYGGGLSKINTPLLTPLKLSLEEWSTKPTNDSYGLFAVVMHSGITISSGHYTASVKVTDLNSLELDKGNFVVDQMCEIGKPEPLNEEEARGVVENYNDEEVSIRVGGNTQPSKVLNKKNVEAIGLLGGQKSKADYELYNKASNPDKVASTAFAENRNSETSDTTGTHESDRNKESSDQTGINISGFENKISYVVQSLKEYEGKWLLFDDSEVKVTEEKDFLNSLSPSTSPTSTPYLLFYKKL
# Chain of Glucocorticoid receptor (Homo sapiens) (P04150 whole entry, looked up, the tested form may be a part): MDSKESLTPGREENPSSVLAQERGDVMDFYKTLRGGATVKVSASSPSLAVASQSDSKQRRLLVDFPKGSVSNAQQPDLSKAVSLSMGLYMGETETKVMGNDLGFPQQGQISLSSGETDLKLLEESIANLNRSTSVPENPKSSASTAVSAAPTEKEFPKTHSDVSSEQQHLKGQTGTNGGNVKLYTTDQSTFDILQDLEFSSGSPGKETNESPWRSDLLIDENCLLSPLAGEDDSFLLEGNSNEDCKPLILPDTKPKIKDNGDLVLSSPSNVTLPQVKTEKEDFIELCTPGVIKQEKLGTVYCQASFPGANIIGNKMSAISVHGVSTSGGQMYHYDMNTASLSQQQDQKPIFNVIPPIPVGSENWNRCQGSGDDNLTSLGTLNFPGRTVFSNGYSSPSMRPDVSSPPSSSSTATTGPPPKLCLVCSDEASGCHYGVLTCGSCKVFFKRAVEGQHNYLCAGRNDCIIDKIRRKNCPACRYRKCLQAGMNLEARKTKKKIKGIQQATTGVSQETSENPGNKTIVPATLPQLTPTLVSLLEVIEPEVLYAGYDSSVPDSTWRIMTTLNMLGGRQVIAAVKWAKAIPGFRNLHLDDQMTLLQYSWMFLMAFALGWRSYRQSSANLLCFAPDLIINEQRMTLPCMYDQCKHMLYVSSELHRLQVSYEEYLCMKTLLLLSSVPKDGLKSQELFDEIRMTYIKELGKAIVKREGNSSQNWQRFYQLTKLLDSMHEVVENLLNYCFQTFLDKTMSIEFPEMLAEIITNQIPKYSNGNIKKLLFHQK
# Chain of Dual specificity protein kinase CLK4 (Homo sapiens) (Q9HAZ1 whole entry, looked up): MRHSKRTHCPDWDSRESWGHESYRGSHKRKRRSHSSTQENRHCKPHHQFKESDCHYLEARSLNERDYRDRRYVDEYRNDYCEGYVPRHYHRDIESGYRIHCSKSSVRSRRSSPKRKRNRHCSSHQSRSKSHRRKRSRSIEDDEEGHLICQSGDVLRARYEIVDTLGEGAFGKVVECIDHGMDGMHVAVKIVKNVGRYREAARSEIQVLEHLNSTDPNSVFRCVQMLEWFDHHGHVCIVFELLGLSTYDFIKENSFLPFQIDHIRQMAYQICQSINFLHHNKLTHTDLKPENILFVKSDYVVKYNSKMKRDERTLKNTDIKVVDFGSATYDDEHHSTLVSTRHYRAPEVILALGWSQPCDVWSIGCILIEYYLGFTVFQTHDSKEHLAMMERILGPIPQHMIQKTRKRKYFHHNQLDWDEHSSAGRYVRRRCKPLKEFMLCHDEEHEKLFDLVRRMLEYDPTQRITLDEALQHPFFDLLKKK
# Chain of Cytochrome P450 3A4 (Homo sapiens) (P08684 whole entry, looked up): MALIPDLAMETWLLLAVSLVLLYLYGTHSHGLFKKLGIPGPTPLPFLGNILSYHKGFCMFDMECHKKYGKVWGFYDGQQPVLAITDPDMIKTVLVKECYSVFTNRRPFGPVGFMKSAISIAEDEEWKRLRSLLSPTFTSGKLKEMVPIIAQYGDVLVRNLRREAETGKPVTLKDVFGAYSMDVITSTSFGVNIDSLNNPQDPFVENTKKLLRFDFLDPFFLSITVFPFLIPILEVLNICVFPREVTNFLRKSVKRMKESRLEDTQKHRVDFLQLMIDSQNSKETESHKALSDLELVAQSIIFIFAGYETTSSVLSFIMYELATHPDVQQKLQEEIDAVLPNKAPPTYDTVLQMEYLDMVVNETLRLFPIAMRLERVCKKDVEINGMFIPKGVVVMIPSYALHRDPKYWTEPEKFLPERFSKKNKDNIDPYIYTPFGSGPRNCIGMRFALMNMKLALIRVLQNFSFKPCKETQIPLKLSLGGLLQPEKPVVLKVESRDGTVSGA
structure (smiles),measurement,setting,value
Cn1cccc1C(=O)N1CCC2(CCCN(c3ncccn3)C2)CC1,Potency,[1],> 11.4 µM (inactive)
same,"activity change, negative = inhibition",[2],7.97% (inactive)
same,Potency,[3],inactive
same,"activity change, negative = inhibition",[4],2.93% (inactive)
same,"activity, negative = inhibition",[5],-5.18% (inactive)
same,Potency,[6],> 46 µM (inactive)
same,Potency,[7],inactive
same,Potency,[8],inactive
COc1cccc(Cn2c(=O)c(-c3cn(C)c4ccccc34)nc3cncnc32)c1,Potency,[1],> 11.4 µM (inactive)
same,"activity change, negative = inhibition",[2],2.97% (inactive)
same,Potency,[3],1 µM (active)
same,"activity change, negative = inhibition",[4],-0.984% (inactive)
same,"activity, negative = inhibition",[5],-0.403% (inactive)
same,Potency,[9],> 9.22 µM (inactive)
same,Potency,[6],> 46 µM (inactive)
same,Potency,[7],inactive
same,Potency,[8],inactive
same,Potency,[10],inactive
same,Potency,[11],inactive
same,Potency,[12],inactive
same,Potency,[13],inactive
Nc1ccccc1C(=O)CC(N)C(=O)O (stereo unspecified),Potency,[14],inactive
same,"activity change, negative = inhibition",[15],9.57% (inactive) and 2.83% (inactive)
same,max response,[15]; [16],10.9% and 14.4%
same,max response,[15]; [17],21.6% and 17.6%
CN(C)C(=O)c1ccc(-c2ccc3ncnc(NCCN4CCOCC4)c3c2)cc1,Potency,[1],> 11.4 µM (inactive)
same,"activity change, negative = inhibition",[2],-5.51% (inactive)
same,"activity change, negative = inhibition",[4],6.26% (inactive)
same,"activity, negative = inhibition",[5],-17.4% (inactive)
same,Potency,[6],> 46 µM (inactive)
same,Potency,[7],inactive
same,Potency,[8],inactive
same,Potency,[10],inactive
same,Potency,[12],inactive
same,Potency,[13],inactive
Nc1ccn(C2OC(CO)C(O)C2O)c(=O)n1 (stereo unspecified),"activity change, negative = inhibition",[15],2.01% (inactive) and 0.795% (inactive)
same,max response,[15]; [16],-9.2% and 5.05%
same,max response,[15]; [17],-5.62% and 10.3%
COC(=O)N1CCC2(CCN(C(=O)Nc3ccc(OC)cc3)CC2)CC1,Potency,[1],> 11.4 µM (inactive)
same,"activity change, negative = inhibition",[2],-1.58% (inactive)
same,"activity change, negative = inhibition",[4],-8.6% (inactive)
same,"activity, negative = inhibition",[5],3.42% (inactive)
same,Potency,[6],> 46 µM (inactive)
same,Potency,[7],inactive
same,Potency,[8],inactive
N#CCCn1c(=O)c(-c2cccs2)nc2cnc(Nc3ccccc3)nc21,Potency,[1],> 11.4 µM (inactive)
same,Potency,[3],5.01 µM (active)
same,"activity change, negative = inhibition",[4],-22.7% (inactive)
same,"activity, negative = inhibition",[5],-25% (inactive)
same,Potency,[9],> 9.22 µM (inactive)
same,Potency,[6],> 46 µM (inactive)
same,Potency,[7],inactive
same,Potency,[8],inactive
same,Potency,[11],inactive
same,Potency,[12],inactive
same,Potency,[13],inactive

# — PubChem BioAssay (NCATS)
